40 compounds from ChEMBL document CHEMBL3433997, “St. Jude Leishmania screening dataset” (2016) can be followed below.

Each structure is given as a SMILES string.

The experiment addresses Glucose transporter (Leishmania mexicana) (UniProt O61059). Kind of experiment: ST_JUDE_LEISH: Cytotoxicity at 2uM final concentration against transgenic Leishmania Mexicana promastigotes LmGT2 that are glucose transport deficient and complemented with the L. Mexicana glucose transporter 2. Activity is measured by DNA content using SYBR green in vitro. Format: functional.
What is called inhibition is the relative decrease from the control value, in per cent. Turning to `OCCNc1nc(Nc2ccc(F)cc2)nc2ccccc12`, the inhibition is 2.07%.

For `Cc1ccc(CN2CCN(CC(O)COc3ccc4c(c3)CCC4)CC2)cc1` (stereo not given), the inhibition is -0.29%.

Regarding `CCOC(=O)c1ccc(NC(=O)N[C@@H](Cc2ccc(O)cc2)C(=O)NC2CCN(Cc3ccc4c(c3)OCO4)CC2)cc1`, the inhibition is 0.58%.

For the compound `c1ccc2sc(-c3csc(Nc4ccncc4)n3)nc2c1`, the inhibition amounted to 6.37%.

For the compound `O=C(COc1ccccc1)Nn1cnc2ccccc21`, the inhibition was 0.3%.

In the case of `Cc1ccc(NC(=O)c2ccc(N3CCN(c4ccncc4)CC3)cc2)cc1F`, the inhibition amounted to 82.4%.

`CC(=O)Nc1sc(C)c(C)c1CN1CCc2ccccc2C1`: the inhibition was -1.3%.

Take `CCNc1cc(C)nc(Nc2ccc(F)cc2)n1`: the inhibition came out at 8.37%.

Take `CC(C)(C)Oc1ccc(CC2NC3(C(=O)N(Cc4ccc(C(C)(C)C)cc4)c4ccccc43)C3C(=O)N(c4ccc(Br)cc4)C(=O)C23)cc1` (stereo not given): the inhibition is 0.37%.

For the compound `N#Cc1cccc(NC(=O)Nc2ccc(-c3csc(-c4nc5ccccc5[nH]4)c3)cc2)c1`, the inhibition turned out to be 3.91%.

Take `CCNc1cc(C(=O)N[C@@H](Cc2ccccc2)[C@H](O)CN[C@H](C)C(C)(C)C)cc(N2CCCCS2(=O)=O)c1`: the inhibition was found to be 2.33%.

On to `CNC(=O)NC1CCN(Cc2c(-c3cccs3)nc3ccccc3c2C(=O)N[C@@H](C)C2CCCCC2)CC1`, for which the inhibition is -1.52%.

Consider `CN(C)S(=O)(=O)c1ccc(C(=O)N(c2nc(-c3ccccc3)cs2)C2CCCCC2)cc1`, for which the inhibition was found to be 2.06%.

Consider `CCCCCCCC(=O)N[C@@H](Cc1ccccc1)C(=O)N[C@H](C(=O)O)C(C)C`, for which the inhibition was found to be 2.59%.

With `c1cc(CN2CCC(CCN3CCCCC3)CC2)cc(-c2csc(-c3nc4ccccc4[nH]3)c2)c1`, the inhibition was 4.01%.

As to `NCCNc1ccnc2cc(Cl)ccc12`, the inhibition was 1.05%.

On to `CC(=O)Nc1nc(C(=O)Nc2ccc(-c3ccc(-c4nc5ccccc5[nH]4)cc3)cc2)cs1`, for which the inhibition was 3.01%.

In the case of `CCCCCCCc1c(C)nc2cc(OC)ccc2c1O`, the inhibition came out at 7.02%.

On to `CN(C)CCN(Cc1ccccc1-c1ccc(CNCCc2ccccc2)cc1)C(=O)NC1CCCCC1`, for which the inhibition was determined as 0.85%.

Regarding `CN1CCN(c2ccnc3cc4ccccc4cc23)CC1`, the inhibition was -0.9%.

As to `O=C(Nc1ccc(Cl)cc1)Nc1cccc(-c2ccc(-c3nc4cc(F)ccc4[nH]3)cc2)c1`, the inhibition was found to be 4.76%.

`O=S(=O)(Nc1cccc(CCN2CCC(N3CCCCC3)CC2)c1)c1ccc2c(c1)OCCO2`: the inhibition was 8.66%.

For the compound `COc1cc2nc(NCCc3cccc(Cl)c3)nc(NCc3ccccc3)c2cc1OC`, the inhibition came out at 1.06%.

Regarding `CCC1=C(CC2NCCc3cc(OC)c(OC)cc32)CC2c3cc(OC)c(OC)cc3CCN2C1` (stereo not given), the inhibition amounted to 89.6%.

Take `CCCCCCNCc1c(O)ccc2c(CNCCCCCC)c(O)ccc12`: the inhibition was found to be 0.36%.

As to `Cc1ccnc(NC(c2cccc(OCc3ccccc3)c2)c2ccc3cccnc3c2O)c1` (stereo not given), the inhibition is -1.47%.

As for `COc1ccc2nccc(NCC3(O)CCN(CCc4ccc5c(c4)OCCO5)CC3)c2n1`, the inhibition was 0.15%.

For the compound `O=C(c1ccc(-c2cccc(-c3nc4cc(C(F)(F)F)ccc4[nH]3)c2)cc1)N1CCCCC1CN1CCC(O)C1` (stereo not given), the inhibition was found to be 0.17%.

As to `O=S(=O)(Nc1cccc(CCN2CCC(N3CCCCC3)CC2)c1)c1ccc(Oc2ccccc2)nc1`, the inhibition came out at 5.38%.

On to `CC(=O)NCCNCc1cccc(C(=O)NCc2cccc(C(F)(F)F)c2)c1`, for which the inhibition amounted to 4.88%.

With `Nc1nc(N)c2c(CCc3ccc4ccccc4c3)cccc2n1`, the inhibition is -1.66%.

Turning to `O=c1cc(NCCCNCc2scc(I)c2I)[nH]c2ccccc12`, the inhibition was determined as 4%.

With `Nc1c(Cl)cc(C(O)CNCCCCCCOCCc2ccc(O)cc2)cc1Cl` (stereo not given), the inhibition was -2.56%.

Turning to `Nc1nc(N)c2cc(NS(=O)(=O)c3ccc(-c4ccccc4)cc3)ccc2n1`, the inhibition is 3.56%.

On to `COc1ccc2nccc([C@@H](O)CN3CCC(NC/C=C/c4cccnc4)CC3)c2c1`, for which the inhibition is 2.59%.

Turning to `COc1ccc2nccc([C@@H](O)CN3CCC(NCc4ccc5scnc5c4)CC3)c2c1`, the inhibition turned out to be 3.04%.

In the case of `O=C(/C=C/c1ccc(Cl)cc1)NCCCCCN1CCC(c2c[nH]c3ccccc23)CC1`, the inhibition stood at 0.35%.

As to `CCc1ccc(C2=Nn3c(nnc3-c3cccs3)SC2)cc1`, the inhibition is -0.08%.

For the compound `COc1ccc2ncc(F)c(CCN3CC(O)C(CNCc4ccc(F)cc4)C3)c2n1` (stereo not given), the inhibition came out at 2.68%.

`Cc1cc2nc(-c3ccc(C(=O)NC4CCN(Cc5ccccc5)CC4)cc3)[nH]c2cc1C`: the inhibition amounted to 10.7%.
